High-throughput results deposited in PubChem by National Center for Advancing Translational Sciences (NCATS).
Vaccinia Venus: qHTS for Stage-Specific Inhibitors of Vaccinia Orthopoxvirus: Venus Reporter Primary qHTS. Vaccinia virus Venus reporter expression, fluorescence. 0.46% of 330,000 active. AID 720580, 2013. Potency, µM (titrated, usually from 36.5 µM), for inactives: at the top dose activity change, negative = inhibition, actives largely listed as inhibitors; calls by dose curve; tested in A549 cells; also: potency is read from the fitted curve at half-maximal effect; nearly all actives have a fitted effect of over 30% in size
HCMV inh: qHTS Assay for inhibitors of the human cytomegalovirus (HCMV). 4.5% of 410,000 active. HFF cells, HCMV-luciferase reporter, 72 h; stronger effect = lower value. activity change, negative = inhibition, % at 57.5 µM; in the data active = activity change below about -60%; inconclusive = no clear call, values can overlap the other calls; inactive = above about -39%
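Compounds were evaluated in HFFs infected with an HCMV luciferase reporter virus (MOI 1 PFU/cell). Luciferase in lysates collected 72 h post infection served as the replication measure.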
Giardia FBPA inh: qHTS Assay for Inhibitors of Fructose-1,6-bisphosphate Aldolase from Giardia Lamblia; A8B2U2; purified Giardia FBPA; Potency, µM (top dose mostly 59.6 µM), inactives show at the highest dose activity, negative = inhibition, most hits filed as inhibitors; 0.71% of 290,000 active; also: potency is read from the fitted curve at half-maximal effect; nearly all actives have a fitted effect of over 55% in size
Target sequence (A8B2U2 whole entry, looked up): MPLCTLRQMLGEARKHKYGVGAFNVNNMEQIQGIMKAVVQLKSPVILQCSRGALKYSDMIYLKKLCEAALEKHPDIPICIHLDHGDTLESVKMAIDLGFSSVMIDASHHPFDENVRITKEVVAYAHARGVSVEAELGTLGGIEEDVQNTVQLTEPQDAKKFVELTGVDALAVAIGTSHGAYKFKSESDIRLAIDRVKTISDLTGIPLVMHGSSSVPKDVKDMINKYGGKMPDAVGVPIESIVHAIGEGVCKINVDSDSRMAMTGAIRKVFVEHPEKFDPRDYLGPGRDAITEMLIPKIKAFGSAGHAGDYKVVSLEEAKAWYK
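40 nM FBPA preincubated 10 min at RT with compound (up to 57.5 uM final), then substrate plus GAPDH/TPI/NAD/arsenate coupling and diaphorase/resazurin added. Fluorescence read after 20 min at RT, 525/598 nm.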
VACV mCherry inh: qHTS for Stage-Specific Inhibitors of Vaccinia Orthopoxvirus: mCherry Reporter Primary qHTS; Vaccinia virus mCherry reporter infection, fluorescence; Potency, µM (highest dose often 36.5 µM), for inactives: at the top dose activity change, negative = inhibition, most hits filed as inhibitors; 0.63% of 310,000 active; AID 720579, 2013; calls by dose curve; tested in A549 cells; also: potency is read from the fitted curve at half-maximal effect; nearly all actives have a fitted effect of over 35% in size
HCV inh: qHTS Assay for Inhibitors of Hepatitis C Virus (HCV) | Potency, µM (doses to about 41.8 µM), for inactives: at the top dose activity change, negative = inhibition, most hits filed as inhibitors | AID 651820, 2012 | Huh7.5.1 HCVcc-Cre infection, luciferase reporter, 44 h | 3.4% of 340,000 active; also: potency is read from the fitted curve at half-maximal effect
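HCVcc-Cre virus at an moi near 0.5 was added right after compound to cells cultured 4 h from seeding (1,000 cells/well). Luciferase activity was determined 44 h later, 15 min after substrate addition at RT.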
FMDV antiviral: High Throughput Screening for Foot and Mouth Disease Virus Antivirals. 1.2% of 410,000 active. FMDV antiviral cell-based qHTS. Potency, µM (top dose mostly 57.9 µM), for inactives: top-dose activity change, negative = inhibition, usual class: inhibitors; calls by dose curve; tested in HEK293T cells; also: read-out not given here; potency is read from the fitted curve at half-maximal effect; nearly all actives have a fitted effect of over 45% in size
The depositor's hits bear a star; i = inactive; ? = inconclusive; / = no result shown; [ ] = dose if it differs, or a comment. Rows were chosen to be rich in hits. Some 7.5% of all compounds tested hit in one or more screens of this group. Unless noted, calls follow the shape of the dose curve; as a rule, active = well fitted curve in the direction sought with a large enough effect; inconclusive = small, poorly fitted or top-dose-only effect, or another doubt; inactive = no such curve, though single readings can be large; an effect the other way counts as inactive or inconclusive. % is scaled to controls: 0 for no effect and ±100 for the full control effect.

SMILES | Vaccinia Venus | HCMV inh | Giardia FBPA inh | VACV mCherry inh | HCV inh | FMDV antiviral
CCOC(=O)c1cc(C#N)c(N2CCCNCC2)nc1C(F)(F)F | -7% | 1 | -6% | i | 16µM* | -9%
COc1cccc(C(=O)C(=O)N2CCN(C(=O)OCc3ccccc3)CC2)c1 | -18% | -11 | / | ? | / | -17%
Cc1cccc(C)c1-n1nnnc1C(CCc1ccccc1)N1CCC(n2c(=O)[nH]c3ccccc32)CC1 (stereo not given) | ? | -94* | / | ? | / | 10µM*
CNc1ccccc1C(C)(C)c1cc(C)[nH]n1 | / | -65* | 2% | / | 1% | -27%
CC(C)(C)c1cc(C(=O)O)n(Cc2ccc(Cl)cc2Cl)n1 | -8% | 55 | 16% | -11% | 12% | -3%
CC/C(=N\NC(=O)c1cc(C2CC2)[nH]n1)c1ccccc1 | / | -27 | -7% | / | 7% | 38%
O=C(N/C(=C/c1cccc(Br)c1)C(=O)N1CCCCC1)c1ccco1 | -15% | 0 | / | i | / | -4%
CCN(CC)CCNC(=O)C(Cl)=C1C(Cl)=C(Cl)C(Cl)=C1Cl | 0.79µM* | -76* | / | 2µM* | ? | 22µM*
CCCCCn1c(=N)n(CC(O)COc2cccc(C)c2)c2ccccc21 (stereo not given) | 10µM* | -105* | / | 10µM* | / | ?
CN=c1scc(-c2cccs2)n1/N=C/c1ccc(O)c(O)c1O | -5% | 12 | ? | -22% | -14% | 10µM*
O=C(CS(=O)(=O)c1cccc2nsnc12)Nc1cc(F)ccc1F | 3% | -18 | / | -9% | / | 13%
COCCCn1c(SCCc2ccccc2)nc2cc(OC)c(OC)cc2c1=N | / | -18 | -11% | / | 13µM* | ?
CN=C1S/C(=C\c2cccc(Cl)c2Cl)C(=O)N1C | / | -36 | / | / | -11% | 26%
O=C(NCc1ccccc1)C(=O)NCC1OCCN1S(=O)(=O)c1ccc([N+](=O)[O-])cc1 (stereo not given) | ? | -78* | 0% | 10µM* | -3% | -8%
O=S(=O)(c1ccc2nc(N3CCN(c4ccc(F)cc4)CC3)ccc2c1)N1CCCCC1 | / | -14 | / | / | 16% | ?
COc1ccc(CCNC(=O)c2cc(S(=O)(=O)N3CCCC(C)C3)cn2C)cc1OC (stereo not given) | 0% | 1 | / | -8% | / | ?
Cc1ccc(CNC(=O)C2CCC(CNc3nc(=S)[nH]c4ccccc34)CC2)cc1 (stereo not given) | -10% | -17 | 4% | -14% | ? | -24%
N[C@@H](Cc1ccccc1)c1nnc(SCc2ccccc2Cl)o1 | / | -70* | -5% | / | -3% | 1%
O=C(O)C1OC(O)C(O)C(O)C1O (stereo not given) | / | / | 5% | / | / | /
CCN(C(=O)CN1CC=C(c2ccccc2)CC1)c1c(N)n(Cc2ccccc2)c(=O)[nH]c1=O | -13% | -62* | -4% | -4% | -8% | -6%
Cn1nc(-c2ccccc2)nc1-c1ccccc1 | -18% | 15 | / | -6% | 0% | 68%
Cc1ccc(S(=O)(=O)Nc2ccc(Cl)cc2O)cc1 | ? | 4 | / | -9% | / | -3%
Nc1ccc(N=Nc2ccccc2)cc1 | -12% | 24 | 4% | ? | -9% | 3%
CC1=C(c2ccc(C)c(C)c2)S(=O)(=O)N=C1N1CCC(C(=O)Nc2ccc(Cl)cc2)CC1 | -12% | -84* | / | -29% | / | -29%
Cc1ccc(CNC(=O)c2c(-c3ccccc3Cl)noc2C)o1 | -7% | -4 | / | -11% | / | -23%
SMILES | Vaccinia Venus | HCMV inh | Giardia FBPA inh | VACV mCherry inh | HCV inh | FMDV antiviral
CC1(C)Cc2c(sc3c2C(=O)N(c2ccccc2)C2=NCCN23)CS1 | -12% | 11 | / | / | 23% | -23%
O=C(Nc1cccnc1)c1ccco1 | -7% | -82* | 3% | -10% | 19% | /
CCOC(=O)c1ccc(NC(=O)c2ccc(OC(C)C)c(OC)c2)cc1 | 1% | 14 | -8% | -9% | ? | 40µM*
COC(=O)c1ccc(NC(=O)Nc2ccc(F)c(Cl)c2)cc1 | / | 35 | 1% | / | 11µM* | -48%
COc1cccc(NS(=O)(=O)c2ccc3[nH]cc(C(=O)NCCc4ccccc4)c(=O)c3c2)c1 | -5% | 0 | / | -5% | / | -6%
CN(C(=O)CSc1nc(N)c2c3c(sc2n1)CSC(C)(C)C3)c1ccccc1 | -23% | -16 | -3% | -29% | ? | -28%
COCCn1c(C)cc(C2=NNC(=NC3CC3)SC2)c1C | -4% | -96* | -16% | i | ? | 1.3µM*
CCOC(=O)c1c(-c2ccc(C)cc2)csc1NC(=O)C1CCCO1 (stereo not given) | -11% | -18 | 3% | i | 11µM* | ?
O=c1[nH]c2ccccc2n1C1CCN(C(CCc2ccccc2)c2nnnn2-c2ccc3c(c2)OCCO3)CC1 (stereo not given) | ? | -104* | / | ? | / | 25µM*
COc1ccc(OCC(=O)Nc2cc(-c3nn(C)c(=O)c4ccccc34)ccc2OC)cc1 | / | 16 | 0% | / | 8.9µM* | ?
CN=c1scc(C)n1/N=C/c1ccc(O)c(O)c1O | 7% | -5 | 3.2µM* | -14% | -17% | -24%
CCCCn1c(N)c(N(CCC(C)C)C(=O)CSc2nc3ccccc3n2C)c(=O)[nH]c1=O | -19% | -18 | / | i | 10µM* | -15%
CC(C)(C)NC(=O)C[C@H]1C[C@H](C(=O)N2CCOCC2)[C@@]2(CCC3CCCC3)c3[nH]c4cc(-c5ccco5)ccc4c3CCN2C1=O | 10µM* | / | / | ? | ? | -22%
S=C(NCCc1ccccn1)Nc1ccccc1Cl | / | 43 | -26% | / | -2% | 50%
N#Cc1ccc2c(c1)nc1ccccn12 | -15% | ? | -1% | i | 5% | 22%
O=C(NCCC1CCCCN1S(=O)(=O)c1ccccc1)C(=O)NC1CC1 (stereo not given) | / | -31 | / | / | 1% | -4%
O=c1ccc2ccccc2c2ccccc12 | -5% | -99* | / | 10% | / | 13µM*
O=C(Cc1ccc(Cl)cc1)c1c[nH]c(C(=O)NCc2cccnc2)c1 | -12% | 25 | 9% | -12% | ? | 7.9µM*
CCN(c1cccc(C)c1)S(=O)(=O)c1ccc2c(c1)CCN2C(C)=O | ? | ? | 18% | -26% | 11µM* | ?
Nc1ccc2oc(-c3ccc4nc[nH]c4c3)nc2c1 | / | 86 | -19% | / | ? | -19%
COc1ccc(Cl)cc1C(=O)CSc1nnnn1C1CCCCC1 | -16% | -62* | 11% | -23% | ? | -24%
Fc1ccccc1C(NCCc1ccc(Cl)cc1)c1nnc(-c2ccccc2)o1 (stereo not given) | -12% | 6 | / | -19% | / | -13%
CCN(CC)CCNC(=O)C12CC3CC(CC(C3)C1)C2 | -6% | -7 | -7% | -19% | 22% | -1%
